Measurements published in the supplement of paper PMC11417369.
In all, about 25,000 sequences were measured (“ln(normalized median fluorescence intensity)”: median about 6.7, highest 2% from about 10 on). Shown is part of a subset that was picked to be rich in the highest values.

Each sequence was assayed on PfHDP1 homeodomain (GST-tagged) (assay: gcPBM binding intensity (ln(normalized median fluorescence intensity)); higher = stronger DNA binding).
Procedure, shortened: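 Using an Agilent 4 × 180k array, primer-extended double-stranded 36-bp intergenic genomic probes and negative controls were exposed for 1 h to GST-fused P. falciparum DNA-binding domains expressed in E. coli. Binding was carried out in 1× PBS with 1% milk, 0.2 mg/ml BSA, 0.5% salmon testes DNA and 0.03% Triton X-100, and protein was detected with Alexa488 anti-GST antibody and a 488 nm scan. Binding intensity is the highest Masliner-normalised natural-log median intensity across replicate spots of either probe orientation.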

Sequence | gcPBM binding intensity (ln)
GCATATGTTTATTGCACACACCAAAAAGAAAACATA [CACACA_site4384] | 10.5
GAACAAATTAAATAGGTGCATTAACATGTTCTATTT [GTGCAC_site9729] | 10.1
ATATTTTATGTAAAGGTGCAAAACAACATTAAAAAA | 9.97
TATATTTATATATTAGTGCACTTTTTGTTAATTTTT | 10.3
TATGAAAAAATATATACACACATAATAAAGGTATAT [CACACA_site3737] | 6.42
AAGAGAAAAATATGGTTGCACTAAAAATATATATTT | 8.26
TATATATATATATATGTGCACTGGACATATTTTTAT [GTGCAC_site9721] | 9.84
ATCCCCATAAAAAATACACACAAATATTTATACATA [CACACA_site1001] | 6.79
GTTCATCACATATACACATGCATATTCTAATATGTA [TGCATGCA_site809] | 7.25
TATTCATATTTAAAGGTGCAATATTTATTTTGTACA | 9.16
TTTATAGTTTTTAATAGTACACATATTTTTAAGTAT [XGTACX_site5498] | 6.38
ATGCACTCATTGTGCACACGCATATTACGAAAAGAA [CACACA_site2638] | 10.8
TTACACAAACAAATTATGGACACATAAGTAAAAGGA [CACACA_negctrl_site1622] | 6.97
TATAAAAATATATGCACACAAATAAAAAATTATATA [CACACA_site3629] | 9.87
ATATATGTAATAAATAGTACACACACACATATATAT [XGTACX_site2817] | 7.35
TAGAAGTACATATATGCATGTTAATTTTAAAGGAGG [TGCATGCA_site538] | 6.9
TTATTTTCTTTCTATGCACACGCACGTATTTGCCCA [CACACA_site9104] | 9.79
TATATTTATGTATATGTGCACATAAATTTAAGAATG [GTGCAC_site9512] | 10.9
GAAATAATAAATTAAAAATCGTTTATAACATTTAAC [CACACA_negctrl_site425] | 6.21
ATAATGAACAAAGTAGTGCACTTTCCTTATCTTTTC | 10.7
TATAATGTATGTAGTGCACACCTCTATAATATATTA [CACACA_site8560] | 9.5
GTTTACATCATTCTGGTGCAAAAAAAAAAAAAAATA | 10.5
ACTGAAAAAAGAAATACACACATTCTGGATCAGATA [CACACA_site7760] | 6.39
TAAAATATATAAAACTGTACATTTTAAAGGCACAAC [XGTACX_site8342] | 7.1
TTAATTATTATATAAGTGCAATAATAAAAAGTTGTA [GTGCAC_site9552] | 9.36
CACGCGCCCGGACACACACACACACCCATATATATA [CACACA_site5251] | 6.84
